Reference: PubChem BioAssay AID1850 (Southern Research Specialized Biocontainment Screening …, 2009)
Among all 310,000 compounds or so, about 1,000 (0.32%) were called active. Only a sample is shown. Results with a measured potency or affinity are listed apart. Unmarked numbers belong to inactive results. The rule behind the calls is not given here.

Experiment: Inhibition of PhoP regulon, Salmonella typhi GFP reporter cells, confirmation, 4 h (AID 1850);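 note: 0% = induced wells with vehicle and 100% = uninduced wells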
Conditions: Salmonella Typhi PhoP-promoter GFP reporter, fluorescence, at 50 µM, active compounds read high

| SMILES | inhibition [%] |
| --- | --- |
| CC1CCCN(C(=O)C23CCC(C)(C(=O)C2)C3(C)C)C1 (stereo not given) | -4.73 |
| COc1cc(CCC(=O)N2CC(C)OC(C)C2)cc(OC)c1OC (stereo not given) | -14.2 |
| CC(C)CN(C(=O)CN(C)C(=O)c1ccco1)c1c(N)n(CC(C)C)c(=O)[nH]c1=O | -1.06 |
| Cc1cc2oc(=O)cc(Cn3ncc(Cl)c(Cl)c3=O)c2cc1Cl | -3.81 |
| Cc1cccc(OCCNc2cc(N3CCN(C)CC3)ccc2[N+](=O)[O-])c1 | -4.31 |
| COC(=O)[C@@H](NC(=O)c1ccccc1)[C@@H](C)O | -3.17 |
| COc1cccc(CN2CC(C(=O)NC3CCC3)CCC2=O)c1 (stereo not given) | -3.12 |
| C/C(=N\Nc1ccccc1Cl)c1ccc(-n2ccnc2)cc1 | 7.81 |
| CCCCOC(=O)c1ccc(NC(=O)COC(=O)CSc2nc(C)cc(C)n2)cc1 | -5.18 |
| CN(C)CCC1Sc2ccccc2Oc2ccccc21 (stereo not given) | -1.34 |
| CNCCC1Sc2ccccc2Oc2ccccc21 (stereo not given) | 10.6 |
| COc1ccccc1NC(=O)CSc1nnc(CCC(=O)Nc2ccccc2F)n1C | -5.48 |
| Cc1ccc(C(=O)Nn2cnnc2)cc1 | -11.2 |
| COc1cc(C2NC(=O)NC(O)(C(F)(F)F)C2C(=O)c2cccs2)ccc1O (stereo not given) | -4.52 |
| O=C1NC(c2ccccc2)C(C(=O)c2cccs2)C(O)(C(F)(F)F)N1 (stereo not given) | 0.79 |
| O=C1NC(c2ccncc2)C(C(=O)c2cccs2)C(O)(C(F)(F)F)N1 (stereo not given) | 2.95 |
| CCOC(=O)C1C(c2cccs2)NC(=O)N(C)C1(O)C(F)(F)F (stereo not given) | -2.14 |
| CCc1nnc(NC(=O)CN2CCN(CC)CC2)s1 | -8.02 |
| Nc1c2ccccc2nc2ccccc12 | 17.1 |
| Cc1cccc2nc3ccccc3cc12 | -7.86 |
| COCCNC(=O)c1ccc(CN2CCC(Cc3ccccc3)CC2)cc1 | -1.7 |
| CCOC(=O)C1CCN(C(=O)c2ccccc2NS(=O)(=O)c2ccc(C)cc2)CC1 | -7.2 |
| CC(Sc1nnc(N)s1)C(=O)Nc1ccc2c(c1)OCCO2 (stereo not given) | -3.64 |
| CCCNC(=O)Cn1cnc([N+](=O)[O-])n1 | -4.49 |
| NC(CO)C(O)c1ccc([N+](=O)[O-])cc1 (stereo not given) | -4.54 |
| O=C(O)CC(Cc1ccc(Cl)cc1)C(=O)Nc1ccc([N+](=O)[O-])cc1 (stereo not given) | -5.39 |
| O=C(Cc1ccccc1)NC(C(=O)O)C(O)c1ccc([N+](=O)[O-])cc1 (stereo not given) | 3.65 |
| CC(Cc1ccccc1)NC(=O)Cc1ccc([N+](=O)[O-])cc1 (stereo not given) | -4.09 |
| CCOC(=O)C(NC(C)=O)C(O)c1ccc([N+](=O)[O-])cc1 (stereo not given) | 3.41 |
| O=[N+]([O-])c1ccc(C(O)C(CO)NC(=S)Nc2ccccc2)cc1 (stereo not given) | 11.5 |
